Test results as given in PubChem BioAssay.
Values joined by “and” are separate entries in the source; they are usually repeats but may differ in a detail not shown here. Equal values may be shown once. Inconclusive results are not listed. Where a structure was tested more than once in an assay, its records may differ in their call. Active and inactive are the calls of the source.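 How the source made its calls, unless noted: active means normalized viability below 100% at a tested concentration; inactive means the rest.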

Key:
[1] = P. berghei load reduction in hepatocytes – cell-based, HepG2, luciferase luminescence, HepG2 viability, primary screen (AID 624349; in the data active means parasite load remaining mostly below about 12%, no sharp cut-off; inactive means mostly above about 10%;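 further: 100% = mean of DMSO negative control wells on the same plate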); conditions: P. berghei liver stage in HepG2, luciferase luminescence, concentration not given here; parasite load remaining: stronger effect = lower value; viability: measured here: HepG2 viability without parasites
[2] = viability loss in pontine glioma line – cell-based, SU-DIPG-XVII, MIPE5.0, CellTiter-Glo, qHTS, dose response (AID 1347060; cut-off not given, nearly all actives have AC50 up to about 26 µM;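 further: cells exposed to compound for 48 hours before viability readout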); conditions: CellTiter-Glo ATP luminescence
[3] = viability loss in pontine glioma line – cell-based, SU-DIPG-XIII, MIPE4.0, CellTiter-Glo, qHTS, dose response (AID 1347061; cut-off not given, nearly all actives have AC50 up to about 37 µM;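 further: cells exposed to compound for 48 hours before readout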); conditions: CellTiter-Glo ATP luminescence
[4] = viability loss in pontine glioma line – cell-based, JHH-DIPG-1, MIPE4.0, CellTiter-Glo, qHTS, dose response (AID 1347062; cut-off not given, nearly all actives have AC50 up to about 27 µM;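 further: cells exposed to compound for two days before readout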); conditions: JHH-DIPG-1 viability, CellTiter-Glo ATP luminescence
[5] = viability loss in pontine glioma line – cell-based, SU-DIPG-IV, MIPE4.0, CellTiter-Glo, qHTS, dose response (AID 1347063; cut-off not given, nearly all actives have AC50 up to about 30 µM;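 further: compound exposure lasted 48 hours before the viability readout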); conditions: CellTiter-Glo ATP luminescence
[6] = viability loss in pontine glioma line – cell-based, SU-DIPG-XIII, MIPE5.0, CellTiter-Glo, qHTS, dose response (AID 1347064; cut-off not given, nearly all actives have AC50 up to about 23 µM;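 further: cells exposed to compound for 48 hours before the viability read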); conditions: CellTiter-Glo ATP luminescence
[7] = viability loss in pontine glioma line – cell-based, SU-DIPG-XXV, MIPE5.0, CellTiter-Glo, qHTS, dose response (AID 1347065; cut-off not given, nearly all actives have AC50 up to about 26 µM;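 further: cells exposed to compound for 48 hours before ATP readout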); conditions: CellTiter-Glo ATP luminescence
[8] = growth inhibition of DIPG cells – cell-based, MIPE4.0 library, CellTiter-Glo luminescence, qHTS (AID 1347066; cut-off not given, nearly all actives have AC50 up to about 30 µM;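 further: cells exposed to compound for 48 hours before readout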); conditions: SU-DIPG-VI viability, CellTiter-Glo ATP luminescence
[9] = JHH-DIPG-1 glioma cell viability, MIPE5.0 library, CellTiter-Glo luminescence, qHTS (AID 1347067; cut-off not given, nearly all actives have AC50 up to about 26 µM;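 further: cells exposed to compound for 48 hours before readout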); conditions: JHH-DIPG-1 glioma viability, CellTiter-Glo ATP luminescence
[10] = growth inhibition of DIPG cells – cell-based, MIPE5.0 library, qHTS (AID 1347068; cut-off not given, nearly all actives have IC50 up to about 30 µM;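 further: cells exposed to compound for 48 hours before viability readout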); conditions: SU-DIPG-XXV viability
[11] = viability loss with induced miR-34 in A549 – imaging, A549 dox-inducible miR-34, nuclei and caspase counts, primary screen (AID 1347080;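 active means compounds whose cell count with miR-34 switched on is under 0.7 times the count with it off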); conditions: A549 miR-34 inducible, Hoechst nuclei count, 48 h
[12] = MELAS cybrid and Rieske KO viability enhancers – cell-based, MELAS cybrids, Rieske KO mouse fibroblasts, CellTiter-Glo, primary screen (AID 1508586;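 active means mean z-score across replicates of 1.96 or higher in either the MELAS or the Rieske mutant cell line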;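 further: z relative to plate mean and SD of compound and empty wells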); conditions: low glucose
[13] = compounds altering HSF1 focus formation in cells – imaging, Selleck Cancer Library (AID 1347162; in the data active means plate-normalised HSF1 focus index below about 0.46); conditions: human cells, HSF1 nuclear foci imaging, at 10 µM; SSMD: measured here: HSF1 foci SSMD mean; cell count: measured here: cell number; plate-normalised HSF1 focus index: stronger effect = lower value
[14] = drug combination growth inhibition, ovarian cancer – cell-based, oncology-focused library, rucaparib conditional, profiling panel (AID 1508598); conditions: patient-derived ovarian cancer cells, CellTiter-Glo viability, 144 h, stronger effect = lower value

C=C1C(=O)O[C@@H]2[C@H]3O[C@]3(C)CC/C=C(\C)CC[C@@H]12
active: AC50 [2] 9.34 µM | AC50 [3] 16.6 µM | AC50 [4] 14.8 µM | AC50 [5] 7.43 µM | AC50 [6] 4.68 µM | AC50 [7] 7.42 µM | AC50 [8] 3.72 µM | AC50 [9] 6.61 µM | IC50 [10] 16.6 µM | z-score ([12]; MELAS cybrid survival, CellTiter-Glo 48 h, stronger effect = higher value) 2.28
117% and 76.6%: viability [1]
5310 and 404: cell count ([11]; measured here: total cells without miR-34 induction)
1.09 and 1.49: fold change ([11]; measured here: relative caspase fold change +Dox/-Dox)
inactive: fold change ([11]; stronger effect = lower value, cell number ratio, induced over uninduced) 0.927 and 0.781
-0.555% (active) and 48% (inactive): parasite load remaining [1]
-0.174: z-score ([12]; Rieske KO mouse fibroblast survival, CellTiter-Glo 72 h)
4920 and 316: cell count ([11]; measured here: total cells with miR-34 induction, stronger effect = lower value)

Cn1c(=O)c(F)c(Nc2ccc(I)cc2F)c2c(=O)n(C[C@@H](O)CO)cnc21
7260: cell count [13]
inactive: outcome [8] | plate-normalised HSF1 focus index [13] 1.1 | viability ([14]; at 0.000305 µM, OCI-C5x cells, with rucaparib 10 µM, 100% = cells with rucaparib alone) 107% | viability ([14]; at 0.000305 µM, OCI-C5x cells, without rucaparib) 128% | viability ([14]; at 0.000305 µM, OCI-P5x cells, without rucaparib) 106% | viability ([14]; at 0.00122 µM, OCI-C5x cells, with rucaparib 10 µM, 100% = cells with rucaparib alone) 102% | viability ([14]; at 0.00122 µM, OCI-C5x cells, without rucaparib) 116% | viability ([14]; at 0.00488 µM, OCI-C5x cells, with rucaparib 10 µM, 100% = cells with rucaparib alone) 104% | viability ([14]; at 0.00488 µM, OCI-C5x cells, without rucaparib) 118% | viability ([14]; at 0.0195 µM, OCI-C5x cells, with rucaparib 10 µM, 100% = cells with rucaparib alone) 102% | viability ([14]; at 0.0195 µM, OCI-C5x cells, without rucaparib) 111% | viability ([14]; at 0.0781 µM, OCI-C5x cells, without rucaparib) 103%
1.8: SSMD [13]
active: AC50 [2] 0.0661 µM | AC50 [3] 0.264 µM | AC50 [4] 0.235 µM | AC50 [5] 3.32 µM | AC50 [6] 0.132 µM | AC50 [7] 0.295 µM | AC50 [9] 0.0661 µM | IC50 [10] 1.86 µM | viability ([14]; at 0.000305 µM, OCI-P5x cells, with rucaparib 20 µM, 100% = cells with rucaparib alone) 96.8% | viability ([14]; at 0.00122 µM, OCI-P5x cells, with rucaparib 20 µM, 100% = cells with rucaparib alone) 81.5% | viability ([14]; at 0.00122 µM, OCI-P5x cells, without rucaparib) 78.8% | viability ([14]; at 0.00488 µM, OCI-P5x cells, with rucaparib 20 µM, 100% = cells with rucaparib alone) 69% | viability ([14]; at 0.00488 µM, OCI-P5x cells, without rucaparib) 76.3% | viability ([14]; at 0.0195 µM, OCI-P5x cells, with rucaparib 20 µM, 100% = cells with rucaparib alone) 59.1% | viability ([14]; at 0.0195 µM, OCI-P5x cells, without rucaparib) 66.1% | viability ([14]; at 0.0781 µM, OCI-C5x cells, with rucaparib 10 µM, 100% = cells with rucaparib alone) 88.1% | viability ([14]; at 0.0781 µM, OCI-P5x cells, with rucaparib 20 µM, 100% = cells with rucaparib alone) 54.4% | viability ([14]; at 0.0781 µM, OCI-P5x cells, without rucaparib) 64.1% | viability ([14]; at 0.313 µM, OCI-C5x cells, with rucaparib 10 µM, 100% = cells with rucaparib alone) 86.7% | viability ([14]; at 0.313 µM, OCI-C5x cells, without rucaparib) 88.4% | viability ([14]; at 0.313 µM, OCI-P5x cells, with rucaparib 20 µM, 100% = cells with rucaparib alone) 43.7% | viability ([14]; at 0.313 µM, OCI-P5x cells, without rucaparib) 47.9% | viability ([14]; at 1.25 µM, OCI-C5x cells, with rucaparib 10 µM, 100% = cells with rucaparib alone) 58.9% | viability ([14]; at 1.25 µM, OCI-C5x cells, without rucaparib) 92.3% | viability ([14]; at 1.25 µM, OCI-P5x cells, with rucaparib 20 µM, 100% = cells with rucaparib alone) 34.4% | viability ([14]; at 1.25 µM, OCI-P5x cells, without rucaparib) 38.4% | viability ([14]; at 5 µM, OCI-C5x cells, with rucaparib 10 µM, 100% = cells with rucaparib alone) 49.3% | viability ([14]; at 5 µM, OCI-C5x cells, without rucaparib) 61.2% | viability ([14]; at 5 µM, OCI-P5x cells, with rucaparib 20 µM, 100% = cells with rucaparib alone) 2.17% | viability ([14]; at 5 µM, OCI-P5x cells, without rucaparib) 26.7%
